Assay outcomes: PubChem BioAssay, National Center for Advancing Translational Sciences (NCATS)
TRPV1 PAM: potentiators of human vanilloid receptor 1 (TRPV1); potentiation, % at 8.33 µM; actives 0.02% (n = 320,000); AID 540277; TRPV1-expressing cells, Fluo-8 calcium influx, capsaicin EC20 potentiation; in the data active = potentiation above about 80%; inconclusive = between about 30% and that limit; note: 0% is about no effect
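Fluo-8 calcium influx in TRPV1-expressing cells, kinetic read (ex 480/em 520 nm). Compound added and read 3 min for agonist activity, followed by capsaicin at EC20 final and 2 min further read for enhancement.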
TRPV1 ag: human TRPV1 agonism | Q8NER1 | TRPV1-expressing cells, Fluo-8 calcium influx, agonist mode | activation, % at 8.33 µM | actives 0.19% (n = 320,000) | AID 540275; in the data active = activation above about 80%; inconclusive = between about 30% and that limit; note: 0% is about no effect
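Fluo-8 calcium influx in TRPV1-expressing cells, kinetic read (ex 480/em 520 nm). Compound added and read 3 min for agonist activity, followed by capsaicin at EC20 final and 2 min further read for enhancement.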
KCNH2 3.1 inh: blocks the human KCNH2 3.1 channel isoform; U2OS KCNH2 3.1, thallium flux FluxOr; hits give low values; activity change, % (tested at about 1.8 µM); actives 0.95% (n = 340,000);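 active = maximum activity change below -70%; inconclusive = maximum activity change from -70% to -50%; inactive = maximum activity change above -50%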;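 note: thallium influx rate constant from kinetic fluorescence after stimulation buffer; % is set by controls: 0 for no effect and ±100 for the full control effect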
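U2OS cells transduced with KCNH2 3.1 mutant virus (1.77 x 10^8 /mL, 4 h), plated overnight at 37 C, loaded 45 min with FluxOr dye plus Red40 quencher. Thallium flux rate constant from kinetic reads after stimulation buffer, normalised to controls.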
KCNH2 WT inh: inhibitors of human wildtype KCNH2 potassium channel; U2OS, BacMam KCNH2, thallium flux FluxOr; hits give low values; activity change, % at 1.84 µM; actives 0.37% (n = 340,000); Q12809;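 active = maximum activity change below -70%; inconclusive = maximum activity change between -70% and -50%; inactive = maximum activity change above -50%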; note: % is set by controls: 0 for no effect and ±100 for the full control effect
Target sequence (Q12809 whole entry, looked up): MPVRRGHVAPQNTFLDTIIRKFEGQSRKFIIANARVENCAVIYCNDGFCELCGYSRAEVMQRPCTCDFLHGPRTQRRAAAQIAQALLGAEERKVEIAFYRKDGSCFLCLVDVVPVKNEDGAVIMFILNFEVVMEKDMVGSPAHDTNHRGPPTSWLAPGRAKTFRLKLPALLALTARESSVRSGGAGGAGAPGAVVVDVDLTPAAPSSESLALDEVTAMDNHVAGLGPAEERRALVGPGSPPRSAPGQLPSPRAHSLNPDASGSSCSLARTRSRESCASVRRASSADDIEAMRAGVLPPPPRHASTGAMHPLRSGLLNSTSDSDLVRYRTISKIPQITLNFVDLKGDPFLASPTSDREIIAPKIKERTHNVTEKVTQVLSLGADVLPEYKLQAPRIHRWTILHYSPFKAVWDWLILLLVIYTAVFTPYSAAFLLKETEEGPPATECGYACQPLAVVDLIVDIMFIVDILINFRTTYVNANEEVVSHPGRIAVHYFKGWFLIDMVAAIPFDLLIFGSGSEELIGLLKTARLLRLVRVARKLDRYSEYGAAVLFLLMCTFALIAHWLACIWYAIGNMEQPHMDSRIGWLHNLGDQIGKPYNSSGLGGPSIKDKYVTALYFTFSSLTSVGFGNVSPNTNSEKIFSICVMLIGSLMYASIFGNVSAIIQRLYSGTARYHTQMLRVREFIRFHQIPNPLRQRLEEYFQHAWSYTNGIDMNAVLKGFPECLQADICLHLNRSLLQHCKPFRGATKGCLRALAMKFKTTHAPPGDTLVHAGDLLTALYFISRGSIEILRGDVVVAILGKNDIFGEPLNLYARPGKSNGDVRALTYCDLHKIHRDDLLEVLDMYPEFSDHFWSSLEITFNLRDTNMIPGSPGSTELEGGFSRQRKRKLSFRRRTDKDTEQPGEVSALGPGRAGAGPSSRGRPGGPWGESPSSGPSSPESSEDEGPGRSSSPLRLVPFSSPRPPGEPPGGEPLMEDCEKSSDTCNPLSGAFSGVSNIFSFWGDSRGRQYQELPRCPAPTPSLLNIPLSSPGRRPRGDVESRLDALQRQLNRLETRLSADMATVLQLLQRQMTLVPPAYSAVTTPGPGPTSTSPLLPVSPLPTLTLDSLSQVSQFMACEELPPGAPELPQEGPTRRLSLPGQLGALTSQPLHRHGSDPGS
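U2OS cells transduced with wild-type KCNH2 virus are loaded with FluxOr dye for 45 min, and thallium flux is measured in kinetic reads before and after stimulation buffer. Rate constants are normalized to DMSO controls.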
Active calls of the source: *; ? = inconclusive; . = no result given; ! = a repeat was not active. Only some compounds are listed: those with a hit (about 1.3% of all), similar ones and a draw of the others.

SMILES | TRPV1 PAM | TRPV1 ag | KCNH2 3.1 inh | KCNH2 WT inh
CCOC(=O)Cc1csc(NC(=O)CCCN2C(=O)c3ccccc3C2=O)n1 | 4 | -2 | -7 | -2
CCOc1ccc(CN2CCCC(CO)(Cc3ccc(F)cc3)C2)cc1 (stereo unspecified) | 1 | 6 | -97* | -33
FC(F)(F)c1ccnc(NCc2ccco2)n1 | 10 | -1 | 22 | 18
CCCCn1c(N)c(N(CC)C(=O)CCNC(=O)NC23CC4CC(CC(C4)C2)C3)c(=O)[nH]c1=O | -6 | 3 | -71* | -3
C[N+]1=C(/C=C/Nc2ccccc2Cl)C(C)(C)c2ccccc21 | 19 | -4 | -23 | -80*
C[C@H](CO)N1C[C@H](C)[C@@H](CN(C)Cc2ccc(Cl)c(Cl)c2)Oc2c(NC(=O)Cc3ccccc3)cccc2C1=O | . | . | -78* | -15
COC(=O)CSc1nnc(C)n1-c1ccc(C)cc1 | 2 | -2 | 2 | -2
COc1ccc(N2CCN(CCNC(=O)Nc3ccc(C)c(Cl)c3)CC2)cc1 | -16 | 5 | -90* | .
CC1CCC(C(C)C)C(OC(=O)Cn2c(-c3ccc(Br)cc3)[n+](C)c3ccccc32)C1 (stereo unspecified) | -9 | 5 | ? | -104*!
Cc1cc(N/N=C/c2ccc(Cl)cc2Cl)nc(NCc2ccccc2)n1 | ? | -3 | ? | -1
CCC(=O)Nc1cccc(SC)c1 | -7 | 2 | -83* | 0
O=C(Nc1ccc(Oc2ccccc2)cc1)C1CCN(c2c3c(nc4ncnn24)CCC3)CC1 | 18 | 1 | -98* | -13
COc1ccccc1C(=O)N1CCc2ccccc21 | 9 | -1 | -73* | -10
COc1cc(CC(=O)OCc2ccccc2F)cc(OC)c1OC | -5 | 0 | 5 | 6
O=C(Nc1cccc([N+](=O)[O-])c1)N1CCN(c2ccccc2)CC1 | -17 | 100* | 0 | -5
C#CCCOC(=O)N1C2=NC(C(=O)OC)=C(C(=O)OC)[C@@H]3N(C)c4ccccc4[C@]23C[C@H]1C(=O)OC | ? | 6 | 14 | 7
COC(=O)C1Cc2c([nH]c3ccccc23)C2(CCN(Cc3ccccc3)CC2)N1 (stereo unspecified) | -11 | -3 | -81* | -40
C=C1C[C@H](O)[C@@H]2[C@H](OC(=O)[C@H]2C)[C@H]2[C@H](C)[C@@H](O)C[C@@H]12 | -41 | 1 | . | .
Fc1ccccc1CNCCC(Cc1ccccc1)c1ccc2c(c1)OCO2 (stereo unspecified) | -17 | 14 | -11 | 21
Cc1ccc([N+](=O)[O-])c(OCCN2CCCCCC2)c1 | 8 | 1 | 2 | 20
CCOc1ccc(N(CC(=O)NC2CCCC2)C(=O)CCC(=O)Nc2nccs2)cc1 | 7 | 1 | 10 | 5
Cc1cccc(C2c3[nH]c4ccccc4c3CCN2Cc2cccn2-c2ncccn2)c1 (stereo unspecified) | -3 | 4 | ? | ?
N=c1c2c(-c3ccccc3)c(-c3ccccc3)n(Cc3ccco3)c2ncn1Cc1ccco1 | -4 | 17 | -93* | ?
COCCCNC(=S)N(CCO)Cc1cc2cc3c(cc2[nH]c1=O)OCO3 | 0 | 1 | -4 | -2
Cc1ccc(NC(=O)c2ccc3c(c2)S(=O)(=O)c2ccccc2C3=O)cc1S(=O)(=O)N1CCOCC1 | -7 | 0 | -190* | -136*
SMILES | TRPV1 PAM | TRPV1 ag | KCNH2 3.1 inh | KCNH2 WT inh
Cc1ccnc(NC(=O)c2cccc(S(=O)(=O)N3CCOCC3)c2)c1 | -14 | ? | 0 | -1
Cc1ccc([N+](=O)[O-])c(OCCCN2CCC(Cc3ccccc3)CC2)c1 | . | . | -97* | -127*
COc1ccc(-c2cc(C)no2)cc1S(=O)(=O)N1CCN(c2ccc([N+](=O)[O-])cc2)CC1 | 0 | -5 | -106* | -78*
CCOc1ccc(C(=O)N2CCN(CCc3ccccc3)CC2)cc1OCC | 0 | 3 | -90* | -30
O=C(NCc1ccccc1Br)c1ccncc1 | -8 | 2 | 3 | 7
CC(C)c1ccc(/C=N/NC(=O)c2ccc(-n3cnnn3)cc2)cc1 | -14 | ? | -24 | -6
CCC(=O)NC(c1ccco1)c1cc(Cl)c2cccnc2c1O (stereo unspecified) | 11 | 2 | 7 | 9
